Our source for the outcome and AC50 values is PubChem BioAssay (EPA / NIEHS).

Molecules are shown by their SMILES. The source made the active and inactive calls. How the source made its calls: active means hit-call score of the fitted dose curve at least 0.9, where 1 is the maximum; inactive means score below 0.9.

A short description of assay [1]: ATG_GLI_CIS: Attagene CIS-FACTORIAL HepG2 Assay for human Zinc Finger Protein GLI1 (AID 2282945). The settings on record: HepG2, Attagene cis-factorial reporter mRNA, GLI element; actives raise or lower the signal. A digest of the protocol: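 Bidirectional curve fits relative to DMSO, using reporter mRNA levels from RT-PCR plus capillary electrophoresis. Cells were HepG2 transiently carrying cis-regulated reporter constructs, harvested 24 h after dosing.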

The target in assay [2] is Bile acid receptor (Homo sapiens) (UniProt Q96RI1). Nature of the assay: ATG_IR1_CIS: Attagene CIS-FACTORIAL HepG2 Assay for human Nuclear Receptor Subfamily 1 Group H Member 4 (NR1H4), IR1 submotif (AID 2282946). The settings on record: IR1 reporter transcription, actives raise or lower the signal. In short, it runs like this:
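Cells (human HepG2) carry transiently transfected cis-promoter reporter transcription units. Compounds are incubated 24 h, total RNA is reverse-transcribed and amplified, and labelled fragments are resolved by capillary electrophoresis. Curves use DMSO as baseline.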

The nature of assay [3]: ATG_GRE_CIS: Attagene CIS-FACTORIAL HepG2 Assay for human Glucocorticoid Response Elements (GRE) (AID 2282947). To be noted: HepG2 GRE cis-reporter, Attagene multiplex mRNA; actives raise or lower the signal. A digest of the protocol: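 Transient MRTU transfection of human HepG2 liver cells; cis-regulated reporters report endogenous factors. 24 h dosing → RNA isolation → RT-PCR → 6-FAM primer extension → HpaI cut → CE fragment analysis. Bidirectional fit, DMSO negative control.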

Assay [4] in a line: ATG_ISRE_CIS: Attagene CIS-FACTORIAL HepG2 Assay for human Interferon Regulatory Factor 1 (IRF1) binding to an Interferon-Stimulated Response Element (ISRE) (AID 2282948). To be noted: HepG2 ISRE cis-reporter (Attagene), mRNA transcription readout; actives raise or lower the signal. A digest of the protocol:
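Quantitation relies on labelled RT-PCR fragments separated by capillary electrophoresis. Human HepG2 cells bearing cis-promoter reporter constructs were treated 24 h; DMSO served as baseline for bidirectional fitting.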

A short description of assay [5]: ATG_M_32_CIS: Attagene CIS-FACTORIAL HepG2 Assay for M32 Transcription Factor (Internal Marker) (AID 2282949).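 Further: background control marker of the multiplexed CIS panel rather than a real target.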 To be noted: HepG2 Attagene cis-factorial M32 reporter, mRNA; actives raise or lower the signal. A digest of the protocol: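 Fluorescent capillary electrophoresis peaks of HpaI-digested, FAM-labelled RT-PCR reporter products give the signal. Source: transiently transfected human liver HepG2 cells, 24 h after chemical dosing; bidirectional fitting against DMSO.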

The nature of assay [6]: ATG_M_06_CIS: Attagene CIS-FACTORIAL HepG2 Assay for M06 Transcription Factor (Internal Marker) (AID 2282950). To be noted: HepG2 Attagene CIS-FACTORIAL M06 internal marker reporter; actives raise or lower the signal. In short, it runs like this:
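Serves as a background control readout. Transfected HepG2 exposed to compounds for 24 h, then reporter transcripts quantified by fluorescent RT-PCR and capillary electrophoresis. Both directions fitted against DMSO baseline.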

Assay [7] concerns the target Hypoxia-inducible factor 1-alpha (Homo sapiens) (UniProt Q16665). Nature of the assay: ATG_HIF1a_CIS: Attagene CIS-FACTORIAL HepG2 Assay for human Hypoxia Inducible Factor 1 (HIF1A) (AID 2282951). The settings on record: HepG2 Attagene cis-factorial HIF1a reporter transcription; actives raise or lower the signal. A digest of the protocol:
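Endogenous-TF cis reporter readout, human HepG2 cells, 24 h incubation; mRNA detected via RT-PCR and capillary electrophoresis fluorescence; DMSO-normalised bidirectional fitting.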

A short description of assay [8]: ATG_MRE_CIS: Attagene CIS-FACTORIAL HepG2 Assay for human Metal Responsive Element (MRE) (AID 2282954). The settings on record: HepG2 MRE cis-reporter transcription, Attagene multiplex; actives raise or lower the signal. A digest of the protocol: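 Transient MRTU transfection of HepG2 (FuGene 6); 24 h dosing; total RNA → oligo(dT) RT, PCR, 6-FAM primer extension, HpaI cut, CE. Bidirectional fit vs DMSO.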

The nature of assay [9]: ATG_PBREM_CIS: Attagene CIS-FACTORIAL HepG2 Assay for human Phenobarbital-responsive Enhancer Module (PBREM) (AID 2282955). The settings on record: HepG2 PBREM cis-reporter, Attagene multiplexed transcription; actives raise or lower the signal. In short, it runs like this:
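Readout: reporter mRNA, fluorescent RT-PCR fragments separated by capillary electrophoresis. System: HepG2 transiently transfected with cis-regulated reporter units. Exposure: 24 h. Analysis: bidirectional, DMSO baseline.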

In assay [10] the target is Paired box protein Pax-6 (Homo sapiens) (UniProt P26367). The assay is described as follows: ATG_Pax6_CIS: Attagene CIS-FACTORIAL HepG2 Assay for human Paired Box 6 (PAX6) (AID 2282956). To be noted: HepG2 CIS-FACTORIAL PAX6 reporter transcription, RNA readout; actives raise or lower the signal. A digest of the protocol: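 After twenty-four hours of chemical exposure, transfected HepG2 cells are harvested for RNA. Cis-promoter reporter transcripts are amplified, fluorescently labelled and sized by capillary electrophoresis, with gain and loss of signal scored against DMSO.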
Chain of Paired box protein Pax-6 (Homo sapiens) (P26367 whole entry, looked up): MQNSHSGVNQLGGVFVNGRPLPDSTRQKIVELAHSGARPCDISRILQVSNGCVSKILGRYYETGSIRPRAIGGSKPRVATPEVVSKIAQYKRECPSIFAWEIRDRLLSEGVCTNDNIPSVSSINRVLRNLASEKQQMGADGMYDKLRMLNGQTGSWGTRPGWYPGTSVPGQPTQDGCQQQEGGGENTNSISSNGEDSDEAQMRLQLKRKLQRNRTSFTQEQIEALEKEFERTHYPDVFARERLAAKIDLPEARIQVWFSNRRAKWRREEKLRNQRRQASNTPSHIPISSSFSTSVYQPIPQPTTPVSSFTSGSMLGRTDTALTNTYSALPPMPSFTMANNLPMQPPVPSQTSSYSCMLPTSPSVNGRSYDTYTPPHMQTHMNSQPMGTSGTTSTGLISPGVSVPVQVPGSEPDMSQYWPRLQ

A short description of assay [11]: ATG_PXRE_CIS: Attagene CIS-FACTORIAL HepG2 Assay for human Pregnane X Receptor Element (PXRE) (AID 2282957). To be noted: HepG2 Attagene CIS-FACTORIAL PXRE reporter, mRNA; actives raise or lower the signal. A digest of the protocol: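 Transiently transfected HepG2 cells were dosed and incubated for 24 h. RNA was then isolated, DNase-treated, reverse-transcribed and reporter sequences amplified. Labeled, HpaI-digested fragments were quantified by capillary electrophoresis against DMSO.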

Assay [12] in a line: ATG_PPRE_CIS: Attagene CIS-FACTORIAL HepG2 Assay for human Peroxisome Proliferator-activated Response Element (PPRE) (AID 2282958). To be noted: HepG2 PPRE cis-element reporter, Attagene transcription factor profiling; actives raise or lower the signal. A digest of the protocol: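 After human HepG2 hepatoma cells were transiently transfected with cis-promoter reporter constructs, they were exposed to test chemicals for 24 hours. Reporter RNA was then reverse-transcribed, PCR-amplified, FAM-labeled, HpaI-digested and quantified by capillary electrophoresis.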

Assay [13] is described as follows: ATG_Sox_CIS: Attagene CIS-FACTORIAL HepG2 Assay for human SRY-box transcription factor (SOX) (AID 2282960). To be noted: HepG2 Attagene cis-factorial SOX reporter, mRNA; actives raise or lower the signal. In short, it runs like this:
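Using transiently transfected HepG2 cells, reporter transcription driven by cis elements was assessed 24 h after dosing. Signal was fluorescence of capillary-separated RT-PCR products, with DMSO defining baseline activity.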

In assay [14] the target is Transcription factor Sp1 (Homo sapiens) (UniProt P08047). The assay is described as follows: ATG_Sp1_CIS: Attagene CIS-FACTORIAL HepG2 Assay for human Specificity Protein 1 (Sp1) (AID 2282961). The settings on record: HepG2 Sp1 cis-reporter transcription, actives raise or lower the signal. In short, it runs like this:
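After transient transfection of HepG2 cells with cis-promoter reporter units and 24 h chemical treatment, reporter transcripts were quantified by RT-PCR and capillary electrophoresis fluorescence. Gain- and loss-of-signal fitted against DMSO.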

Assay [15] addresses Signal transducer and activator of transcription 3 (Homo sapiens) (UniProt P40763). Nature of the assay: ATG_STAT3_CIS: Attagene CIS-FACTORIAL HepG2 Assay for human Signal Transducer and Activator of Transcription 3 (STAT3) (AID 2282963). To be noted: HepG2, Attagene cis-factorial STAT3 reporter transcription; actives raise or lower the signal. In short, it runs like this: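 Endogenous STAT3-responsive cis-element activity was read in transiently transfected HepG2 cells after 24 h treatment. Reporter transcripts were quantified via RT-PCR and capillary electrophoresis, with DMSO as negative control and bidirectional curve fitting.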

Assay [16] can be described thus: ATG_TA_CIS: Attagene CIS-FACTORIAL HepG2 Assay for human TA Basal Promoter (AID 2282964). The settings on record: HepG2 Attagene CIS-factorial TA basal promoter reporter; actives raise or lower the signal. In short, it runs like this: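 Background-control readout: TA basal promoter reporter mRNA, fitted in both directions relative to DMSO. Measured by RT-PCR and capillary electrophoresis 24 hours after treating HepG2 human liver cells transiently carrying multiplexed cis-regulated reporter constructs.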

For assay [17], the target named is Hepatocyte nuclear factor 6 (Homo sapiens) (UniProt Q9UBC0). The assay is described as follows: ATG_HNF6_CIS: Attagene CIS-FACTORIAL HepG2 Assay for human Hepatocyte Nuclear Factor 6 (HNF6) (AID 2282952). The settings on record: HepG2 Attagene cis-factorial HNF6 reporter transcription; actives raise or lower the signal. In short, it runs like this:
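Reporter mRNA induction or loss in HepG2 after 24 h exposure; transient cis-MRTU transfection; fragments quantified by capillary electrophoresis; bidirectional analysis, DMSO as negative control.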

Assay [18] has as its target Heat shock factor protein 1 (Homo sapiens) (UniProt Q00613). Nature of the assay: ATG_HSE_CIS: Attagene CIS-FACTORIAL HepG2 Assay for human Heat Shock Transcription Factor 1 (HSE) (AID 2282953). The settings on record: HepG2 HSE cis-reporter, Attagene RNA transcription; actives raise or lower the signal. In short, it runs like this:
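Endogenous transcription factor activity in transiently transfected HepG2, read as reporter mRNA by RT-PCR with fluorescent capillary electrophoresis after 24 h. Gain or loss of signal fitted versus DMSO baseline.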

Assay [19] in a line: ATG_SREBP_CIS: Attagene CIS-FACTORIAL HepG2 Assay for human Sterol Regulatory Element Binding (SREBP) (AID 2282962). To be noted: HepG2 Attagene cis-factorial SREBP reporter, mRNA; actives raise or lower the signal. A digest of the protocol:
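Twenty-four hours after chemical dosing of transfected HepG2 cultures, reporter RNA was converted to cDNA, amplified, end-labelled with 6-FAM and resolved by capillary electrophoresis. Responses were fitted relative to DMSO.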

A short description of assay [20]: ATG_RORE_CIS: Attagene CIS-FACTORIAL HepG2 Assay for human RAR-related Orphan Receptor Element (RORE) (AID 2282959). To be noted: HepG2 Attagene cis-factorial RORE reporter, mRNA; actives raise or lower the signal. In short, it runs like this:
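Measured here: transcript induction of a cis-regulated reporter in HepG2 cells transiently transfected via FuGene 6. After 24 h, RNA was processed by RT-PCR and fluorescent capillary electrophoresis; DMSO defined baseline activity.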

Chain of Hypoxia-inducible factor 1-alpha (Homo sapiens) (Q16665 whole entry, looked up): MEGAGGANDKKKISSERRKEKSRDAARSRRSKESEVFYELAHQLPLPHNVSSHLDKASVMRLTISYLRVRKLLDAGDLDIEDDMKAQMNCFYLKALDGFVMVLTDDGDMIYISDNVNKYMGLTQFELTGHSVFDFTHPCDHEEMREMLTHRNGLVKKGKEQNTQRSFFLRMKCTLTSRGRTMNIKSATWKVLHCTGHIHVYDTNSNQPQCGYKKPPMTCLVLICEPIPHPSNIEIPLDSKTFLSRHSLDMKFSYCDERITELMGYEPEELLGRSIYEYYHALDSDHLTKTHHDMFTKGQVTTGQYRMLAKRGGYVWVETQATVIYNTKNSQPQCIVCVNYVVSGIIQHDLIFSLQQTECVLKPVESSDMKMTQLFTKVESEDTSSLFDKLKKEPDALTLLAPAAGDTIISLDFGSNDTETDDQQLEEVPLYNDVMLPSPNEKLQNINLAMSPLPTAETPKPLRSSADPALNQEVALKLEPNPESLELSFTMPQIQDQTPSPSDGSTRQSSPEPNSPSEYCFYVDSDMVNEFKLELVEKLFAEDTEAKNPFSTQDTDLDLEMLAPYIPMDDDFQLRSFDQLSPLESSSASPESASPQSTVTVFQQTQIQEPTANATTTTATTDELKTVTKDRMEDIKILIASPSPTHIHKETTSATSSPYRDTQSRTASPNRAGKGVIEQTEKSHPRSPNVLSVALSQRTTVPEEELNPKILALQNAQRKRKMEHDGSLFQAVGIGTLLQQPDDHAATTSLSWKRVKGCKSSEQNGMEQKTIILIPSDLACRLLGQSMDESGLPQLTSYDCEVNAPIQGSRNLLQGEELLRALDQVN
Chain of Hepatocyte nuclear factor 6 (Homo sapiens) (Q9UBC0 whole entry, looked up, the tested form may be a part): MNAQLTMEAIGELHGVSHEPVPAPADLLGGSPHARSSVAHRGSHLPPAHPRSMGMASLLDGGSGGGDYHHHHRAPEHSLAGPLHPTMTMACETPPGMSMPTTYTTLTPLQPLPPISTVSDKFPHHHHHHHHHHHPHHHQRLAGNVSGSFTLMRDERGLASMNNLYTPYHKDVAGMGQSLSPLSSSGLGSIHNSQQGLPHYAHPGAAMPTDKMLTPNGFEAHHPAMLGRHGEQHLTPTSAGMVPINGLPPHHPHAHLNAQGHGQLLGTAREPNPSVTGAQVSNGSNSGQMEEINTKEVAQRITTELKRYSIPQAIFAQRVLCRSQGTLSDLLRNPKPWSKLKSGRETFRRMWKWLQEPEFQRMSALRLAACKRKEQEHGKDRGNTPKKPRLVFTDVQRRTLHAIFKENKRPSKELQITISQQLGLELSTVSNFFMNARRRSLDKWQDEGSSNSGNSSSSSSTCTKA
Chain of Bile acid receptor (Homo sapiens) (Q96RI1 whole entry, looked up, the tested form may be a part): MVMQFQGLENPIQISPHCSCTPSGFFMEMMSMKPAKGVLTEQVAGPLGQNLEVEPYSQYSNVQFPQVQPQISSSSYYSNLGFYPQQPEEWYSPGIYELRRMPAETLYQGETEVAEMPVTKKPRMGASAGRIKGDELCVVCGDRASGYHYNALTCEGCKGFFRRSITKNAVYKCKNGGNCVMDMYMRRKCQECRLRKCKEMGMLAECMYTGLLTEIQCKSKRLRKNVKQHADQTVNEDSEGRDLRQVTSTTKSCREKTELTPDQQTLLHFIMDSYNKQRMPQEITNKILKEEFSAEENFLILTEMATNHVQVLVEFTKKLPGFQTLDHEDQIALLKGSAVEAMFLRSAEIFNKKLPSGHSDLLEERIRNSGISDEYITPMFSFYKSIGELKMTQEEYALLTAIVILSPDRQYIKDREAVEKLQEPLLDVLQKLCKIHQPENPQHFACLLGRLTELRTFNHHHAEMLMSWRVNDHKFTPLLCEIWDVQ
Chain of Heat shock factor protein 1 (Homo sapiens) (Q00613 whole entry, looked up): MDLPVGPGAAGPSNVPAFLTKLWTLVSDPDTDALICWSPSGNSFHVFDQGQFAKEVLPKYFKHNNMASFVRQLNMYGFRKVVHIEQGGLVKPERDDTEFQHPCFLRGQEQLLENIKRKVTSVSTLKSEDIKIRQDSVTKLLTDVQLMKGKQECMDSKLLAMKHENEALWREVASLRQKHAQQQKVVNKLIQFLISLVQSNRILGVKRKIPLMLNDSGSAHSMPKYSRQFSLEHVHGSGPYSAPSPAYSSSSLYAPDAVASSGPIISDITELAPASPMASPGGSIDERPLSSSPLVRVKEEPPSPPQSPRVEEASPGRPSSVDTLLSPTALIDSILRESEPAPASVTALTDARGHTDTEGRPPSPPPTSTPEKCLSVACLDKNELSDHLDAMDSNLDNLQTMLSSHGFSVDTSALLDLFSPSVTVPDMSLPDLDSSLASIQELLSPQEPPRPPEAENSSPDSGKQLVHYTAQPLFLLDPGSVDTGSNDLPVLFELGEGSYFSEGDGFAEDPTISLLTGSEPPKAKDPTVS
Chain of Transcription factor Sp1 (Homo sapiens) (P08047 whole entry, looked up): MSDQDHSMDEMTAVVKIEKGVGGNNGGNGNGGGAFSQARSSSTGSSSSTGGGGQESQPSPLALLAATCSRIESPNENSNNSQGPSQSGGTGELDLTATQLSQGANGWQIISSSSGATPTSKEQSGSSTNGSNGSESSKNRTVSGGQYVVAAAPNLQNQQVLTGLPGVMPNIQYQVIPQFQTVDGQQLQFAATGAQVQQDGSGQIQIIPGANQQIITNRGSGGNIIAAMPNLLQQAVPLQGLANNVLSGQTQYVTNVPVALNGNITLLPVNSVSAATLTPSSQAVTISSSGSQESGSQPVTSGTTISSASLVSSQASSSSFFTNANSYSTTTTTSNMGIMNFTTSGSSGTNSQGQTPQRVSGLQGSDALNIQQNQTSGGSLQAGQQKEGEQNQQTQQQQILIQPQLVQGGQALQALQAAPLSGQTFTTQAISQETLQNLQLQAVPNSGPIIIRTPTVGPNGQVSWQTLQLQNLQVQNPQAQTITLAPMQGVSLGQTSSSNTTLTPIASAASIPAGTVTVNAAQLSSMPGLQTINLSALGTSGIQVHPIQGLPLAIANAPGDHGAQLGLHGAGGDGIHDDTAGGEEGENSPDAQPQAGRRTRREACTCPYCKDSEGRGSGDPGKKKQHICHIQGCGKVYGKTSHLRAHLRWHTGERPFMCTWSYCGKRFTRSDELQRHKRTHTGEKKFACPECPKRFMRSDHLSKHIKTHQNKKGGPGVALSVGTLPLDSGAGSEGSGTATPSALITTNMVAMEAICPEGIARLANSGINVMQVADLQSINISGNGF
Chain of Signal transducer and activator of transcription 3 (Homo sapiens) (P40763 whole entry, looked up): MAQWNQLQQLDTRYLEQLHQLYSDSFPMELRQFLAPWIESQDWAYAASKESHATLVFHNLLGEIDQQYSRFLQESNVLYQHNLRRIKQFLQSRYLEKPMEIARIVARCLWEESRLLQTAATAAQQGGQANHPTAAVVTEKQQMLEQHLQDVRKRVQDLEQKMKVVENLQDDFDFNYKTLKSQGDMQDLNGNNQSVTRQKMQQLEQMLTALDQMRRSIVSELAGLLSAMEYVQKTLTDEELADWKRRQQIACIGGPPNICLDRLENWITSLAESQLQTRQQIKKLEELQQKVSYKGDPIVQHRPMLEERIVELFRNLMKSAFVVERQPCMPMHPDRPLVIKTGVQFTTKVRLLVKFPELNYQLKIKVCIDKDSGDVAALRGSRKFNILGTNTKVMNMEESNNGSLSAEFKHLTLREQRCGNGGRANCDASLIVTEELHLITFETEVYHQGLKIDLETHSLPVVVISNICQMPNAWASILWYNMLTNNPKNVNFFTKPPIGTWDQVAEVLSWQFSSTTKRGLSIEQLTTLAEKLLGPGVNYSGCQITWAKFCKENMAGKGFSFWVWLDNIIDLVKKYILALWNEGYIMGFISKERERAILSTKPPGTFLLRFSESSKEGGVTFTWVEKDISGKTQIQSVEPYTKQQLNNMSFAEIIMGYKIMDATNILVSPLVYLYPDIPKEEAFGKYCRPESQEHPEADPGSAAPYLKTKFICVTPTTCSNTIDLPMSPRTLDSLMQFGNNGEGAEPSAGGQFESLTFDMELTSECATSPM

`[Co]`: the call in [1], in assay [2], in [3], in assay [4], in assay [5] and in assay [6] was inactive. Also, the result in [7], in assay [8], in assay [9], in [10], in [12] and in assay [13] was inactive. The molecule was called inactive in assay [14], in assay [15] and in assay [16]. The AC50 in assay [11] was 13.8 µM (active).

Take `CCCCOc1ccc(N)cc1`: the molecule was called inactive in assay [1], in assay [2], in assay [3], in assay [4], in assay [5] and in assay [6]. The molecule was called inactive in assay [7], in assay [17], in [18], in assay [8], in assay [9] and in [10]. For the same molecule, the call in assay [11], in assay [12], in [14], in assay [19], in assay [15] and in [16] was inactive.

For `O=C(O)C(F)(F)C(F)(F)C(F)(F)C(F)(F)F`, the outcome in assay [1], in [2], in assay [3], in assay [4], in assay [5] and in [6] was inactive. In addition, the result in assay [17], in assay [18], in assay [8], in assay [9], in [10] and in assay [11] was inactive. Also, the molecule was called inactive in [12], in [20], in assay [13], in assay [14], in [19] and in assay [15]. In addition, the result in assay [16] was inactive.

For `FC(F)(F)C(F)(F)C(F)(F)C(F)(F)C(F)(F)C(F)(F)C(F)(F)I`, the call in assay [1], in assay [2], in assay [3], in [4], in assay [5] and in assay [6] was inactive. The result in [7], in [17], in assay [18], in [8], in assay [9] and in [10] was inactive. Moreover, the molecule was classed as inactive in [11], in assay [12], in assay [20], in assay [14], in assay [15] and in assay [16].
